In PubChem BioAssay (NCI):
Compounds without any hit were thinned out: in the full panel of roughly 79,000, 15% have a hit. Activity calls are given as the source filed them. Rule as the data show it: active = growth inhibition above about 70%; inactive = the rest.

Tests used:
[1] = NCI Yeast Anticancer Drug Screen. Data for the rad50 strain (AID 155);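 also: 0% = growth of vehicle-only cultures of the same strain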; details: S. cerevisiae rad50 strain growth inhibition, hits give high values
Method in brief: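 Compounds were tested on a yeast strain with an engineered DNA damage repair alteration; the reported value is growth inhibition normalised to vehicle treatment.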

[2] = NCI Yeast Anticancer Drug Screen. Data for the mec2-1 strain (AID 157); details: S. cerevisiae mec2-1 strain, hits give high values
Method in brief: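 Yeast mec2-1 mutant treated with compound. Readout: growth inhibition vs vehicle controls.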

[3] = NCI Yeast Anticancer Drug Screen. Data for the sgs1 mgt1 strain (AID 161);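 also: 0% = growth of cultures given vehicle only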; details: S. cerevisiae sgs1 mgt1 strain, hits give high values
Method in brief: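 Read-out: growth inhibition vs vehicle controls. Cells: mutant yeast strain deficient in DNA damage repair.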

[4] = NCI Yeast Anticancer Drug Screen. Data for the cln2 rad14 strain (AID 165);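 also: 0% = growth equal to vehicle treated cultures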; details: S. cerevisiae cln2 rad14 strain, hits give high values
Method in brief: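 cln2 rad14 yeast strain; compound exposure; growth inhibition read vs vehicle controls.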

[5] = NCI Yeast Anticancer Drug Screen. Data for the bub3 strain (AID 167); details: S. cerevisiae bub3 mutant strain, hits give high values
Method in brief: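 Growth of a checkpoint-deficient yeast mutant is measured after compound exposure. Values represent inhibition relative to vehicle.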

[6] = NCI Yeast Anticancer Drug Screen. Data for the mlh1 rad18 strain (AID 175); details: S. cerevisiae mlh1 rad18 strain growth inhibition, hits give high values
Method in brief: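 Yeast w/ defined DNA-repair lesions; compound exposure; growth vs vehicle controls → % inhibition.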

[7] = at 5.0 µM (retest, dose inferred, filed as 0.5)
[8] = at 50.0 µM (retest, dose inferred, filed as 5.0)

Measured: growth inhibition

O=[C-]CCCCCC[C-]=O.[C-]#[O+].[C-]#[O+].[C-]#[O+].[C-]#[O+].[Fe+6].[Fe+6].[c-]1[c-][c-][cH-][c-]1.[c-]1[c-][c-][cH-][c-]1
inactive: [1]; [7] 9% | [2]; [7] 13% | [3]; [7] 1% | [4]; [7] 1% | [5]; [7] -4% | [6]; [7] 5%
active: [1]; [8] 97% | [1]; at 50.0 µM 97.9% | [2]; [8] 97% | [2]; at 50.0 µM 98.5% | [3]; [8] 98% | [3]; at 50.0 µM 96.8% | [4]; [8] 97% | [4]; at 50.0 µM 97.8% | [5]; [8] 97% | [5]; at 50.0 µM 99% | [6]; [8] 98% | [6]; at 50.0 µM 93.1%

O=C(Nc1ccccc1)OC(C[N+](=O)[O-])C(Cl)(Cl)Cl (configuration not stated)
active: [1]; [8] 99% | [1]; at 50.0 µM 99.3% | [2]; [8] 100% | [2]; at 50.0 µM 95.8% | [3]; [8] 99% | [3]; at 50.0 µM 99.1% | [4]; [8] 91% | [5]; [8] 100% | [5]; at 50.0 µM 99.2% | [6]; [8] 99% | [6]; at 50.0 µM 99.2%
inactive: [1]; [7] 12% | [2]; [7] 10% | [3]; [7] 5% | [4]; [7] 10% | [4]; at 50.0 µM 42.6% | [5]; [7] 2% | [6]; [7] 11%

COc1ccc(OC)c(C=O)c1
inactive: [1]; [7] 1% | [1]; [8] 5% | [1]; at 50.0 µM 24.9% | [2]; [7] 0% | [2]; [8] 7% | [2]; at 50.0 µM -12.2% | [3]; [7] -2% | [3]; [8] 12% | [3]; at 50.0 µM -11.7% | [4]; [7] 2% | [4]; [8] 4% | [4]; at 50.0 µM -38.2% | [5]; [7] 2% | [5]; [8] 7% | [5]; at 50.0 µM -35% | [6]; [7] -1% | [6]; [8] 14% | [6]; at 50.0 µM -8%

Oc1c(Cl)c(Cl)c(Cl)c(Cl)c1Cl.[Cu+2]
inactive: [1]; [7] 23% | [2]; [7] 18% | [3]; [7] 31% | [4]; [7] 8% | [5]; [7] 11% | [6]; [7] 15%
active: [1]; [8] 98% | [1]; at 50.0 µM 88.5% | [2]; [8] 99% | [2]; at 50.0 µM 89.8% | [3]; [8] 98% | [3]; at 50.0 µM 81% | [4]; [8] 99% | [4]; at 50.0 µM 92.8% | [5]; [8] 97% | [5]; at 50.0 µM 89.5% | [6]; [8] 96% | [6]; at 50.0 µM 88.6%

CC(=O)Oc1ccc(N=C2C=C(Cl)C(=O)C(Cl)=C2)cc1
inactive: [1]; [7] 5% | [1]; [8] 23% | [1]; at 50.0 µM 34.5% | [2]; [7] 9% | [2]; [8] 26% | [2]; at 50.0 µM -2.05% | [3]; [7] 2% | [3]; [8] 24% | [3]; at 50.0 µM 33.4% | [4]; [7] 6% | [4]; [8] 14% | [4]; at 50.0 µM -23.8% | [5]; [7] 9% | [5]; [8] 46% | [5]; at 50.0 µM 22.7% | [6]; [7] 7% | [6]; [8] 54% | [6]; at 50.0 µM 19.9%

C[CH2][Sn][CH2]C.c1cc[c]([Ge]([c]2ccccc2)[c]2ccccc2)cc1.c1cc[c]([Sn]([c]2ccccc2)[c]2ccccc2)cc1
active: [1]; [7] 99% | [1]; [8] 96% | [1]; at 50.0 µM 99.2% | [2]; [7] 99% | [2]; [8] 98% | [2]; at 50.0 µM 99.5% | [3]; [7] 100% | [3]; [8] 98% | [3]; at 50.0 µM 99.5% | [4]; [7] 98% | [4]; [8] 97% | [4]; at 50.0 µM 98.4% | [5]; [7] 99% | [5]; [8] 95% | [5]; at 50.0 µM 99.3% | [6]; [7] 99% | [6]; [8] 97% | [6]; at 50.0 µM 98.8%

CC(=O)O[C@H]1CC[C@H]2[C@@H]3CC[C@H]4CC(=O)CC[C@@H]4[C@H]3CC[C@]12C
active: [3]; at 50.0 µM 88.6%
inactive: [1]; [7] -2% | [1]; [8] -19% | [1]; at 50.0 µM 11% | [2]; [7] -2% | [2]; [8] -9% | [2]; at 50.0 µM 10.8% | [3]; [7] -2% | [3]; [8] -10% | [4]; [7] -14% | [4]; [8] -6% | [4]; at 50.0 µM 1.15% | [5]; [7] 4% | [5]; [8] 7% | [5]; at 50.0 µM 61.5% | [6]; [7] -1% | [6]; [8] -7% | [6]; at 50.0 µM -1.35%

C/C(=N\N)C(CN1CCCCC1)C(c1ccccc1)c1c(O)c2ccccc2oc1=O (configuration not stated)
inactive: [1]; [7] 3% | [1]; [8] 3% | [2]; [7] 1% | [2]; [8] 1% | [2]; at 50.0 µM 63.8% | [3]; [7] 3% | [3]; [8] 3% | [4]; [7] 4% | [4]; [8] 4% | [5]; [7] 3% | [5]; [8] 3% | [6]; [7] 8% | [6]; [8] 8%
active: [1]; at 50.0 µM 79.8% | [3]; at 50.0 µM 81.7% | [4]; at 50.0 µM 74% | [5]; at 50.0 µM 76.3% | [6]; at 50.0 µM 80%

N#CC(C#N)=Cc1ccc2c(c1)OC(Cl)O2 (configuration not stated)
inactive: [1]; [7] 25% | [1]; [8] 46% | [1]; at 50.0 µM 59.6% | [2]; [7] 26% | [2]; [8] 27% | [2]; at 50.0 µM 49.2% | [3]; [7] 15% | [3]; [8] 33% | [3]; at 50.0 µM 57.5% | [4]; [7] 15% | [4]; [8] 18% | [4]; at 50.0 µM 55.5% | [5]; [7] -11% | [5]; [8] 16% | [5]; at 50.0 µM 55.9% | [6]; [7] 35% | [6]; [8] 35% | [6]; at 50.0 µM 66.5%
